Bioassay records from PubChem BioAssay.
MARV entry inh – qHTS for inhibitors of binding or entry into cells for Marburg Virus | Marburg virus pseudotyped entry inhibition, cell reporter | Potency, µM (titrated, usually from 37.8 µM), for inactives: at the highest dose activity change, negative = inhibition, actives largely listed as inhibitors | 300,000 tested, 1.8% active | AID 540276, 2011; calls by dose curve; tested in HEK293 cells
Lassa entry inh – qHTS for Inhibitors of binding or entry into cells for Lassa Virus; Lassa virus pseudotype entry inhibition, cell reporter; Potency, µM (highest dose often 37.9 µM), for the others: at the top dose activity change, negative = inhibition, most hits filed as inhibitors; 300,000 tested, 1.2% active; AID 540256, 2011; calls by dose curve; tested in HEK293 cells; further: nearly all actives have a fitted effect of over 50% in size
FMDV inh – High Throughput Screening for Foot and Mouth Disease Virus Antivirals | FMDV antiviral cell-based qHTS | Potency, µM (titrated, usually from 57.9 µM), inactives show at the top dose activity change, negative = inhibition, most hits filed as inhibitors | 410,000 tested, 1.2% active; calls by dose curve; tested in HEK293T cells; further: read-out not given here; nearly all actives have a fitted effect of over 45% in size
Vaccinia mCherry – qHTS for Stage-Specific Inhibitors of Vaccinia Orthopoxvirus: mCherry Reporter Primary qHTS; Vaccinia virus mCherry reporter infection, fluorescence; Potency, µM (series often up to 36.5 µM), for inactives: top-dose activity change, negative = inhibition, hits mostly inhibitors; 310,000 tested, 0.63% active; AID 720579, 2013; calls by dose curve; tested in A549 cells; further: nearly all actives have a fitted effect of over 35% in size
VACV Venus inh – qHTS for Stage-Specific Inhibitors of Vaccinia Orthopoxvirus: Venus Reporter Primary qHTS. Vaccinia virus Venus reporter expression, fluorescence. Potency, µM (series often up to 36.5 µM), without a hit: at the highest dose activity change, negative = inhibition, hits mostly inhibitors. 330,000 tested, 0.46% active; calls by dose curve; tested in A549 cells; further: nearly all actives have a fitted effect of over 30% in size
HCV inh – qHTS Assay for Inhibitors of Hepatitis C Virus (HCV); Huh7.5.1 HCVcc-Cre infection, luciferase reporter, 44 h; Potency, µM (titrated, usually from 41.8 µM), without a hit: top-dose activity change, negative = inhibition, actives largely listed as inhibitors; 340,000 tested, 3.4% active; active means well fitted inhibition curve with a large enough effect; inconclusive means small, poorly fitted or top-dose-only effect, or another doubt; inactive means no such curve, though single readings can be large or run the other way
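Antiviral activity was scored by luciferase reporter output from cells infected with HCVcc-Cre (~0.5 moi) in presence of compound, 44 h infection period, cells seeded 1,000/well 4 h prior.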
* marks the source's active call; other numbers are inactive results; [ ] = another dose, or the depositor's remark. Most compounds without a hit are left out; they make up all but 5.3% or so of the library. On the % scale 0 is the no-effect control and ±100 the full control effect; potency means the concentration at half of the fitted maximal effect.

Screening CCCNC(=O)c1cc(S(=O)(=O)N2CCc3ccccc32)cn1C returned FMDV inh inconclusive, Vaccinia mCherry -4%, VACV Venus inh -24% and HCV inh 8.9µM*.
Screening NC1N=CC(c2cc3ccccc3oc2=O)S1 (centres undefined) returned MARV entry inh -13%[46.1 µM].
For C[C@@H]1CN(Cc2ccc3c(c2)CN(Cc2cn[nH]c2-c2ccccc2)CCO3)C[C@H](C)O1 the results were FMDV inh -8%, Vaccinia mCherry -14% and VACV Venus inh -5%.
Screening CC(C)Nc1ccc(-c2nc(-c3ccccn3)no2)cc1[N+](=O)[O-] returned MARV entry inh -18%[46.1 µM], Lassa entry inh 11%[46.1 µM], FMDV inh 51%, Vaccinia mCherry -4% and VACV Venus inh 6%.
Cc1nc(N2CCC(C)CC2)c2oc3ccccc3c2n1 was read as MARV entry inh inconclusive, Lassa entry inh inconclusive, FMDV inh inconclusive, Vaccinia mCherry inactive[1.46 µM], VACV Venus inh inconclusive and HCV inh inconclusive.
For CCOC(=S)SCC(=O)Nc1nccs1 the results were MARV entry inh inconclusive, Lassa entry inh -12%, FMDV inh 22µM*, Vaccinia mCherry -3%, VACV Venus inh -14% and HCV inh 0%.
For COc1ccc(CNC(=O)C2CCN(S(=O)(=O)c3ccc4c(ccn4C)c3)CC2)cc1 the results were MARV entry inh 6%[46.1 µM], Lassa entry inh -4%[46.1 µM], FMDV inh -16%, Vaccinia mCherry -7% and VACV Venus inh -11%.
For Nc1ncnc2c(C3OC(CO)C(O)C3O)c[nH]c12 (centres undefined) the results were MARV entry inh inconclusive, Lassa entry inh inconclusive, FMDV inh 0%, Vaccinia mCherry 0.28µM*, VACV Venus inh 0.25µM* and HCV inh inconclusive.
For COc1cc(/C=C/C(=O)OCC(=O)c2ccc(OC(F)F)cc2)ccc1O the results were MARV entry inh -38%, Lassa entry inh inconclusive, FMDV inh 32µM*, Vaccinia mCherry -19%, VACV Venus inh -7% and HCV inh 10µM*.
`O=C(N/N=C\C=C\c1ccc([N+](=O)[O-])o1)c1cccs1` gave MARV entry inh inconclusive, Lassa entry inh inconclusive, FMDV inh 2%, Vaccinia mCherry 10µM*, VACV Venus inh inconclusive and HCV inh inconclusive.
COc1cc(C(=O)NCCOc2cc(C)ccc2C(C)C)cc(OC)c1OC was read as MARV entry inh 3.2µM*, Lassa entry inh 2.8µM*, FMDV inh inconclusive, Vaccinia mCherry -10%, VACV Venus inh -29% and HCV inh 2.8µM*.
CCOC(=O)CCN1C(=O)[C@H]2[C@H]3[C@H](O)[C@H](O)C/C(=N\NC(=O)OCc4ccccc4)[C@@H]3CC[C@H]2C1=O was read as MARV entry inh 29%[14.2 µM].
CCCC1OC2C[C@@H]3[C@H]4CCC5=CC(=O)C=C[C@]5(C)[C@H]4C(O)C[C@]3(C)[C@]2(C(=O)CO)O1 (some centres undefined) was read as Vaccinia mCherry -26% and VACV Venus inh -28%.
For CC(C)c1ccc(S(=O)(=O)NCc2ccc3c(c2)CCN3C(=O)c2ccccc2)cc1 the results were Lassa entry inh inconclusive, FMDV inh -19%, Vaccinia mCherry -14% and VACV Venus inh -18%.
For CCN(CC)CCNC(=O)c1ccc2c(=O)n(C3CCCC3)c(=S)[nH]c2c1 the results were MARV entry inh 8.2µM*, Lassa entry inh inconclusive, FMDV inh -10% and HCV inh inconclusive.
CCOC(=O)c1cc(C#N)c(N2CCNCC2)nc1C(F)(F)F was read as MARV entry inh 13%[46.1 µM], Lassa entry inh 13%[46.1 µM], FMDV inh -2%, Vaccinia mCherry 6%, VACV Venus inh 0% and HCV inh inconclusive.
`Cc1cc(C)c(OCCCCNCc2ccccc2)c(Cl)c1` gave MARV entry inh inconclusive, Lassa entry inh inconclusive, FMDV inh 0% and HCV inh 11µM*.
